Read-out in experiment [1]: TIMP metallopeptidase inhibitor 1 (TIMP1), TIMP1 (gene 7076)
The experiment in a line: BSK_hDFCGF_TIMP1: BioMAP Diversity Plus: hDFCGF Assay for TIMP metallopeptidase inhibitor 1 (TIMP1) Biomarker Activity (AID 2283062). As to conditions: primary human foreskin fibroblasts; actives raise or lower the signal. Summed up:
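Fibroblasts from human foreskin are treated with test chemical and harvested at 24 h. TIMP-1 is quantified by ELISA, and gain or loss of signal is scored against DMSO.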

Read-out in experiment [2]: Monokine induced gamma interferon (MIG), CXCL9 (gene 4283)
The experiment in a line: BSK_hDFCGF_MIG: BioMAP Diversity Plus: hDFCGF Assay for Monokine induced gamma interferon (MIG) Biomarker Activity (AID 2283063). As to conditions: primary human foreskin fibroblasts; actives raise or lower the signal. In outline:
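MIG signal, determined by ELISA, reflects 24 h chemical exposure of human skin primary fibroblasts. DMSO serves as negative control and baseline.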

Read-out in experiment [3]: Matrix Metallopeptidase 1 (MMP1), MMP1 (gene 4312)
Put plainly: BSK_hDFCGF_MMP1: BioMAP Diversity Plus: hDFCGF Assay for Matrix Metallopeptidase 1 (MMP1) Biomarker Activity (AID 2283064). As to conditions: primary human foreskin fibroblasts; actives raise or lower the signal. In outline: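 ELISA read-out of MMP1 from human foreskin fibroblasts (primary skin cells), 24 h post-dose. Gain or loss of signal was fitted bidirectionally versus DMSO negative control; cytotoxicity was checked by SRB in parallel cultures.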

Read-out in experiment [4]: Plasminogen activator inhibitor-1 (PAI1), SERPINE1 (gene 5054)
The experiment in a line: BSK_hDFCGF_PAI1: BioMAP Diversity Plus: hDFCGF Assay for Plasminogen activator inhibitor-1 (PAI1) Biomarker Activity (AID 2283066). The settings on record: primary human foreskin fibroblasts; actives raise or lower the signal. Summed up: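 Human skin fibroblast cultures receive chemical for 24 h before PAI-1 is measured by ELISA; signal changes are fitted bidirectionally against DMSO-treated wells.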

Read-out in experiment [5]: Intercellular Adhesion Molecule 1 (ICAM1), ICAM1 (gene 3383)
The experiment in a line: BSK_KF3CT_ICAM1: BioMAP Diversity Plus: KF3CT Assay for Intercellular Adhesion Molecule 1 (ICAM1) Biomarker Activity (AID 2283067). As to conditions: primary human keratinocytes with fibroblasts; actives raise or lower the signal. Summed up:
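Dose the keratinocyte/fibroblast co-culture, wait 24 h, measure ICAM-1 by ELISA, then fit increases or decreases against DMSO. Cytotoxicity is checked in parallel cultures by SRB total-protein staining.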

Read-out in experiment [6]: Interferon-gamma inducible Protein 10 (IP10), CXCL10 (gene 3627)
Put plainly: BSK_KF3CT_IP10: BioMAP Diversity Plus: KF3CT Assay for Interferon-gamma inducible Protein 10 (IP10) Biomarker Activity (AID 2283068). The settings on record: primary human keratinocytes with fibroblasts; actives raise or lower the signal. Summed up: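 KF3CT co-culture (keratinocytes + foreskin fibroblasts), 24 h compound, IP-10 by ELISA; bidirectional fit vs DMSO baseline.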

Experiment [7] in a line: BSK_KF3CT_SRB: Viability Assessment in the BioMAP Diversity Plus: KF3CT Assay (AID 2283069).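 Further: total protein by sulforhodamine B staining as a cytotoxicity measure; read 24 h after compound addition; fitted for both signal gain and loss against DMSO baseline.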 The settings on record: primary human keratinocytes with fibroblasts. Summed up:
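SRB read-out at 560 nm (0.1% stain, TCA-fixed cells) gauges overt cytotoxicity in a human skin keratinocyte–fibroblast co-culture 24 h post-dosing. Signal change was fitted bidirectionally relative to DMSO control.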

Read-out in experiment [8]: Interleukin-1 alpha (IL1a), IL1A (gene 3552)
The experiment in a line: BSK_KF3CT_IL1a: BioMAP Diversity Plus: KF3CT Assay for Interleukin-1 alpha (IL1a) Biomarker Activity (AID 2283070). As to conditions: primary human keratinocytes with fibroblasts; actives raise or lower the signal. Summed up: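 Primary skin co-culture (keratinocytes, foreskin fibroblasts), 24 h exposure; ELISA for IL-1a; bidirectional curve fit vs DMSO.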

Read-out in experiment [9]: TIMP metallopeptidase inhibitor 2 (TIMP2), TIMP2 (gene 7077)
The experiment in a line: BSK_KF3CT_TIMP2: BioMAP Diversity Plus: KF3CT Assay for TIMP metallopeptidase inhibitor 2 (TIMP2) Biomarker Activity (AID 2283071). As to conditions: primary human keratinocytes with fibroblasts; actives raise or lower the signal. Summed up: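 Measurements come from ELISA detection of TIMP-2 at 24 hours in a dosed human keratinocyte and foreskin fibroblast co-culture. DMSO serves as negative control and baseline.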

Read-out in experiment [10]: Vascular cell adhesion molecule 1 (VCAM1), VCAM1 (gene 7412)
Put plainly: BSK_hDFCGF_VCAM1: BioMAP Diversity Plus: hDFCGF Assay for Vascular cell adhesion molecule 1 (VCAM1) Biomarker Activity (AID 2283065).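 On AC50: VCAM-1 protein level quantified by ELISA after 24 h chemical exposure.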 As to conditions: primary human foreskin fibroblasts; actives raise or lower the signal. In outline: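 Cells are dosed, cultured for 24 h, then VCAM-1 is quantified by ELISA; signal increases and decreases are both fitted relative to DMSO.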

Where a structure was tested more than once in an assay, its records may differ in their call. Activity calls are given as the source filed them. How the source made its calls: active means hit-call score of the fitted dose curve at least 0.9, where 1 is the maximum; inactive means score below 0.9.

From PubChem BioAssay (EPA / NIEHS) come the findings set out here.

Take `CSCCC=O`: the outcome in [1], in experiment [2], in experiment [3], in [4], in experiment [5] and in [6] was inactive. For the same compound, the outcome in [7], in experiment [8] and in [9] was inactive.

With `C=C(C)C(=O)OCC(CC)(COC(=O)C(=C)C)COC(=O)C(=C)C`, the concentration at half-maximal activity (AC50) was 33 µM (active) in [1], 34.3 µM (active) in experiment [2], 23.4 µM (active) in [10] and 16 µM (active) in experiment [4]. Moreover, the outcome in experiment [5], in [6], in [7], in experiment [8] and in [9] was inactive.

For the compound `O=C1OC2(c3ccccc31)c1ccc(O)c(Br)c1Oc1c2ccc(O)c1Br`, the outcome in [1], in experiment [2], in experiment [3], in experiment [4], in experiment [5] and in experiment [6] was inactive. For the same compound, the outcome in experiment [7] was inactive. The AC50 in experiment [8] and in experiment [9] was 20 µM (active) in each case.

Turning to `O=C1c2ccccc2C(=O)c2c(O)ccc(O)c21`, the result in experiment [1], in [2], in experiment [10], in experiment [5], in experiment [6] and in experiment [7] was inactive. For the same compound, the result in [8] and in experiment [9] was inactive. In experiment [4], the concentration at half-maximal activity (AC50) was 4.59 µM (active).

`C=C(C)C(=O)OCCOCCOCCOCCOC(=O)C(=C)C`: the outcome in experiment [1], in experiment [2], in [10], in experiment [4], in experiment [5] and in experiment [6] was inactive. For the same compound, the outcome in [7], in experiment [8] and in experiment [9] was inactive.

For the compound `O=C(Nc1ccc2c(O)c(N=Nc3ccc(N=Nc4ccc(S(=O)(=O)O)cc4)cc3)c(S(=O)(=O)O)cc2c1)c1ccccc1`, the outcome in [1], in experiment [2], in experiment [4], in experiment [5], in experiment [6] and in [7] was inactive. The outcome in experiment [8] and in experiment [9] was inactive. Moreover, the AC50 in experiment [2] is 23.6 µM (active).

With `CC(CN=Cc1ccccc1O)N=Cc1ccccc1O` (centres undefined), the result in experiment [1], in experiment [2], in experiment [4], in experiment [5], in experiment [6] and in [7] was inactive. In addition, the outcome in experiment [8] and in [9] was inactive.

Consider `c1ccc(Oc2ccccc2)cc1`, for which the outcome in experiment [1], in [2], in experiment [10], in [4], in [5] and in experiment [7] was inactive. Besides, the half-maximal activity concentration (AC50) in experiment [6] is 34.6 µM (active); in experiment [8], 20 µM (active); in [9], 30.8 µM (active).

On to `O=C1OC[C@H](Cc2cccc(O)c2)[C@H]1Cc1cccc(O)c1`, for which the result in [1], in experiment [2], in experiment [4], in [5], in experiment [6] and in experiment [7] was inactive. Also, the outcome in [8] and in experiment [9] was inactive.

In the case of `CS(=O)(=O)c1ccc(C2=C(c3ccccc3)C(=O)OC2)cc1`, the result in experiment [1], in experiment [2], in [4], in experiment [5], in experiment [7] and in experiment [8] was inactive. The outcome in [9] was inactive. In experiment [6], the AC50 is 0.0374 µM (active).

As for `C=C(C)[C@H]1CC=C(C)C(=O)C1`, the result in [1], in [2], in experiment [10], in experiment [4], in [5] and in [6] was inactive. The outcome in experiment [7], in experiment [8] and in [9] was inactive.

In the case of `C=C(C)C(=O)OCCOCCOCCOC(=O)C(=C)C`, the outcome in experiment [1], in [2], in experiment [3], in [5], in experiment [6] and in [7] was inactive. Further, the result in [9] was inactive. For the same compound, the concentration at half-maximal activity (AC50) in experiment [4] is 0.0518 µM (active); in experiment [8], 0.041 µM (active).

Turning to `CC(=O)Nc1ccc(C(=O)CCl)cc1`, the concentration at half-maximal activity (AC50) was 7.91 µM (active) in experiment [1]; 9.4 µM (active) in experiment [2]; 10.5 µM (active) in experiment [3]; 7.32 µM (active) in [10]; 10.8 µM (active) in [4]; 26.6 µM (active) in experiment [5]. Also, the half-maximal activity concentration (AC50) is 23.2 µM (active) in [6], 31 µM (active) in [8] and 20 µM (active) in experiment [9]. The outcome in [7] was inactive.

As to `CC(C=O)Cc1ccc(C(C)(C)C)cc1` (centres undefined), the concentration at half-maximal activity (AC50) in experiment [1] was 31.9 µM (active); in experiment [4], 27.4 µM (active); in [9] it was 32.4 µM (active). Moreover, the result in [2], in experiment [5], in [6], in experiment [7] and in experiment [8] was inactive.

In the case of `C1=CC2C3C=CC(C3)C2C1` (centres undefined), the result in experiment [1], in [2], in [4], in experiment [5], in [6] and in experiment [7] was inactive. Moreover, the outcome in experiment [8] and in experiment [9] was inactive.

As to `C=CC(C)(O)CCC=C(C)C` (centres undefined), the result in experiment [1], in experiment [2], in experiment [4], in [5], in experiment [6] and in [7] was inactive. In addition, the result in experiment [8] and in experiment [9] was inactive.

For the compound `CN(C)C(=O)Nc1ccc(Oc2ccc(Cl)cc2)cc1`, the outcome in [1], in experiment [2], in experiment [5], in experiment [6], in experiment [7] and in experiment [8] was inactive. Further, the result in [9] was inactive. In experiment [4], the AC50 was 0.016 µM (active).

With `CC1(C)C2=CCCC(C)(C)[C@]23CC[C@H]1C3`, the AC50 is 31.2 µM (active) in experiment [1], 32.9 µM (active) in experiment [4] and 30.2 µM (active) in experiment [9]. In addition, the result in [2], in experiment [3], in [5], in [6], in [7] and in experiment [8] was inactive.

With `CCCCCC(C=O)=Cc1ccccc1`, the result in experiment [1], in experiment [2] and in experiment [4] was inactive. In addition, the AC50 in experiment [5] is 33.1 µM (active); in [6], 30.4 µM (active); in experiment [7], 36.5 µM (active); in experiment [8] it was 20 µM (active); in experiment [9] it was 30 µM (active).
